Results from ChEMBL document CHEMBL2218924, “A broad activity screen in support of a chemogenomic map for kinase signalling research and drug discovery” (Biochem J, 2013).

Key:
[1] = target: T1, Testis-specific serine/threonine-protein kinase 1 (Homo sapiens) (UniProt Q9BXA7); details: at 1 µM
T1 sequence (whole entry): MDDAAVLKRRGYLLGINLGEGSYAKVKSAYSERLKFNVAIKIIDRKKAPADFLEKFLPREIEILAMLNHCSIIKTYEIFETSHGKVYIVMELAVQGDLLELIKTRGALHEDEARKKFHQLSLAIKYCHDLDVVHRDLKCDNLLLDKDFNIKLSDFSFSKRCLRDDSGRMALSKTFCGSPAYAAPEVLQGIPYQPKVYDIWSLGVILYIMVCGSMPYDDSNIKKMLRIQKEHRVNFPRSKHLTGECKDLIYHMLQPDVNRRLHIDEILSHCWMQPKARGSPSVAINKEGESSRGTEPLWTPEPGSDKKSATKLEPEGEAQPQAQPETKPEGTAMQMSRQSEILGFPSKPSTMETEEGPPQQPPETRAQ

[2] = target: T1, Testis-specific serine/threonine-protein kinase 1 (Homo sapiens); details: at 10 µM
[3] = target: T2, Testis-specific serine/threonine-protein kinase 2 (Homo sapiens) (UniProt Q96PF2); details: at 10 µM
T2 sequence (whole entry): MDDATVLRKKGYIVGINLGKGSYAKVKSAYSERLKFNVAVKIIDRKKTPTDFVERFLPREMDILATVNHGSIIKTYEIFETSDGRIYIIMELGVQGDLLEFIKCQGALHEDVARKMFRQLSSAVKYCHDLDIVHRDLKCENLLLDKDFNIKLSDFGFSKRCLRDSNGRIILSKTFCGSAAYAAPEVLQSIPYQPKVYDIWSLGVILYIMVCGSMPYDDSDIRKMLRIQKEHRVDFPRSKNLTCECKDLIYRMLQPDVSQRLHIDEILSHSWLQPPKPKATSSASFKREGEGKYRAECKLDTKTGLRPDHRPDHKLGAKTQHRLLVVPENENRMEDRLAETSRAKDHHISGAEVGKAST

[4] = target: T3, Tyrosine-protein kinase Tec (Homo sapiens) (UniProt P42680); details: at 1 µM
T3 sequence (whole entry): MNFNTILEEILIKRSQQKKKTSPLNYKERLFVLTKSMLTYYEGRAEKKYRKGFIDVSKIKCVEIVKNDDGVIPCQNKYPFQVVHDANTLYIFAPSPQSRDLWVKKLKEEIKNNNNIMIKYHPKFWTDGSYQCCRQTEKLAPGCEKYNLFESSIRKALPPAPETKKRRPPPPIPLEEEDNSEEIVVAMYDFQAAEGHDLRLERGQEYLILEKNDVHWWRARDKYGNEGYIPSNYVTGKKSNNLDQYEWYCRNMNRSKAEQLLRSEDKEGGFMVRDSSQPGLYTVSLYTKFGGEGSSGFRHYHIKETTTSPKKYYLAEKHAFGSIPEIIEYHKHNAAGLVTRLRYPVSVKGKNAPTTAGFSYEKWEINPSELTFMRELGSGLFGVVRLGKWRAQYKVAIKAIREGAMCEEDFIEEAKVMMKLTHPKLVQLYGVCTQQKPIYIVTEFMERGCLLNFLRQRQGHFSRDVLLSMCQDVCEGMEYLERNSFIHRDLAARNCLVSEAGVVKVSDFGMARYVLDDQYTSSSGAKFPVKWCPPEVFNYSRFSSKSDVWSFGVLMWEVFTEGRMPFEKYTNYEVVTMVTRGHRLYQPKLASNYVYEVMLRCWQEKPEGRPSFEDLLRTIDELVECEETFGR

[5] = target: T3, Tyrosine-protein kinase Tec (Homo sapiens); details: at 10 µM
[6] = target: Angiopoietin-1 receptor (Homo sapiens) (UniProt Q02763); details: at 1 µM
Chain of Angiopoietin-1 receptor (Homo sapiens) (Q02763 whole entry): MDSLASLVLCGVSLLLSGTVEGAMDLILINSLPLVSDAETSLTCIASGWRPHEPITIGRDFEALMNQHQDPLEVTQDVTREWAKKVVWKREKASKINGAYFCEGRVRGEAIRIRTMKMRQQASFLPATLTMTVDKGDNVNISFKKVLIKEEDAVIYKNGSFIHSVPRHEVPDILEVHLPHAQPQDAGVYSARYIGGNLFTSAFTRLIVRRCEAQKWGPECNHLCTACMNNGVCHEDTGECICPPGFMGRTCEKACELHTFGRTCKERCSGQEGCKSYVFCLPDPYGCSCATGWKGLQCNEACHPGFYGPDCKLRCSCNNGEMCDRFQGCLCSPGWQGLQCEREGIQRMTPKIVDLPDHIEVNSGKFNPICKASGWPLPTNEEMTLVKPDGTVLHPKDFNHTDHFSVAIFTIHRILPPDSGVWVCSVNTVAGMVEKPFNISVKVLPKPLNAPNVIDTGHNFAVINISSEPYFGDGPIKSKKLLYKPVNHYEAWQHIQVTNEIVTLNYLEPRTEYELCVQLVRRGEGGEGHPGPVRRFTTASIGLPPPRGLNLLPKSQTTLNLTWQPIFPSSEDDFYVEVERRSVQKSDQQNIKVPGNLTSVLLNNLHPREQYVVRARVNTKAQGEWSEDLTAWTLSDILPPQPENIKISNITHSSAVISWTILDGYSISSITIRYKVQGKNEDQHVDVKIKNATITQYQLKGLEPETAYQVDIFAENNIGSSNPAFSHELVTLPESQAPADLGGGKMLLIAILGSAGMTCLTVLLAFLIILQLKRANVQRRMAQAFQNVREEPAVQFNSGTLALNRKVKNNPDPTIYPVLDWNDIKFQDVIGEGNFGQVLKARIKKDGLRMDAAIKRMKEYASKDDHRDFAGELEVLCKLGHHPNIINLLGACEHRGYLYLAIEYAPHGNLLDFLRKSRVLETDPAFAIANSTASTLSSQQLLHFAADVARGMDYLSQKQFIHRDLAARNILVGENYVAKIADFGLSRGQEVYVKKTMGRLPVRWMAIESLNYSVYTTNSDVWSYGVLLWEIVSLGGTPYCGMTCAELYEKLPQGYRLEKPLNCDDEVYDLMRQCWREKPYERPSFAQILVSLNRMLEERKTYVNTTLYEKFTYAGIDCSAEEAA

[7] = target: Angiopoietin-1 receptor (Homo sapiens) (UniProt Q02763); details: at 10 µM
[8] = target: High affinity nerve growth factor receptor (Homo sapiens) (UniProt P04629); details: at 1 µM
Chain of High affinity nerve growth factor receptor (Homo sapiens) (P04629 33-796 limits assumed): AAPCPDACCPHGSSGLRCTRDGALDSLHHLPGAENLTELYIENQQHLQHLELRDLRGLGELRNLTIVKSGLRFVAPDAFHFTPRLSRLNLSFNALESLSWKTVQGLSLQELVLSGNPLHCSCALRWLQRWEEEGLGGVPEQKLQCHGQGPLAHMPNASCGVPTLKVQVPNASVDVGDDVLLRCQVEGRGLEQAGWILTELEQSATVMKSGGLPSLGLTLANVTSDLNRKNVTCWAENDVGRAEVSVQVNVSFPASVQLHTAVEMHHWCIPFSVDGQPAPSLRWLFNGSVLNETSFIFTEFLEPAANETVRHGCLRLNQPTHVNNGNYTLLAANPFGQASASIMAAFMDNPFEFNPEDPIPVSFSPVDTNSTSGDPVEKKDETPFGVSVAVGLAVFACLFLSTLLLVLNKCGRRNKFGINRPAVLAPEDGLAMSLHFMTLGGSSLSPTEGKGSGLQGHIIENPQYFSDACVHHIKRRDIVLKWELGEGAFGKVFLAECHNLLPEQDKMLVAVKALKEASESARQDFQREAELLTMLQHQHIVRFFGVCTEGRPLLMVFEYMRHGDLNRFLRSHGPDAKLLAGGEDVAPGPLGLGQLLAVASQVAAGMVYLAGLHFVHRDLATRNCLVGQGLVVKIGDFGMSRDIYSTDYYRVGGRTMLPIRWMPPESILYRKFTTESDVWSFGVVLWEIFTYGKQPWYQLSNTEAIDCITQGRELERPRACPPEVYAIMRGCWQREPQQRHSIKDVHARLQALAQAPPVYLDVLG

[9] = target: BDNF/NT-3 growth factors receptor (Homo sapiens) (UniProt Q16620); details: at 10 µM
Chain of BDNF/NT-3 growth factors receptor (Homo sapiens) (Q16620 32-822 limits assumed): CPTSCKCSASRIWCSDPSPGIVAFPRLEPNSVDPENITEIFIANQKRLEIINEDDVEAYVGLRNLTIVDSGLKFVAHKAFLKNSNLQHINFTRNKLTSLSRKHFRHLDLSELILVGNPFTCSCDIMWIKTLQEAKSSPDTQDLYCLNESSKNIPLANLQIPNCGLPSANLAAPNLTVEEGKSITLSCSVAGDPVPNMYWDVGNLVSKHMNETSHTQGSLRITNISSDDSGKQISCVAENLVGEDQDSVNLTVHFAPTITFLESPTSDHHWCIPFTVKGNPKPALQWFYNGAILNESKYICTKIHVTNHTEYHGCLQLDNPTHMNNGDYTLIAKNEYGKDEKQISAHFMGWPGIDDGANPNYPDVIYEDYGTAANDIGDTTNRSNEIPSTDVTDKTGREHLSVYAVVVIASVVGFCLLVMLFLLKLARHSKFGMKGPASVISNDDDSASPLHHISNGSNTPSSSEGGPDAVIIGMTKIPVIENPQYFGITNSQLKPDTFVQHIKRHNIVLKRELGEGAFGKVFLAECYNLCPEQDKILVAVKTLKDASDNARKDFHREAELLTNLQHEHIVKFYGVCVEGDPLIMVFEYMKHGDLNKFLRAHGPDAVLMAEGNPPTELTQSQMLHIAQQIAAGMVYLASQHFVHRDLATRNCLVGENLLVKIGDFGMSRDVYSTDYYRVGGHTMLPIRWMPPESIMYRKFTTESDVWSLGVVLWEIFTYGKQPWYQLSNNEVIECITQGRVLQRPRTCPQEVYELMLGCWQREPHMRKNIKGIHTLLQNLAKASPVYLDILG

[10] = target: T4, Tyrosine-protein kinase TXK (Homo sapiens) (UniProt P42681); details: at 1 µM
T4 sequence (whole entry): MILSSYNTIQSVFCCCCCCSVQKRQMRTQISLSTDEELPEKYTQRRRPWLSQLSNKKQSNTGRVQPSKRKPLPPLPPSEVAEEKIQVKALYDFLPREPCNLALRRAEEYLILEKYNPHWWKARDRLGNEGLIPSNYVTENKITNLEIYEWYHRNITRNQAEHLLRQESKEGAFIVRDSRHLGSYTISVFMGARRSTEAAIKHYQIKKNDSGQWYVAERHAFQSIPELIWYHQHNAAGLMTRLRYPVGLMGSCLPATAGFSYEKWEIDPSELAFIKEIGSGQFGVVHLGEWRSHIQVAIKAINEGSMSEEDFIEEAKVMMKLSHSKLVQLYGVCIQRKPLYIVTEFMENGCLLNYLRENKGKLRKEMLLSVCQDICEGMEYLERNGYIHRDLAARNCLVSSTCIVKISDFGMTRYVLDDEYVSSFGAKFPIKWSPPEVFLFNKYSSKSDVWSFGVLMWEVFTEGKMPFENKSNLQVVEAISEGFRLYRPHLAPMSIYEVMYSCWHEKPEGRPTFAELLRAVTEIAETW

[11] = target: T4, Tyrosine-protein kinase TXK (Homo sapiens); details: at 10 µM
[12] = target: T5, Serine/threonine-protein kinase ULK2 (Homo sapiens) (UniProt Q8IYT8); details: at 1 µM
T5 sequence (whole entry): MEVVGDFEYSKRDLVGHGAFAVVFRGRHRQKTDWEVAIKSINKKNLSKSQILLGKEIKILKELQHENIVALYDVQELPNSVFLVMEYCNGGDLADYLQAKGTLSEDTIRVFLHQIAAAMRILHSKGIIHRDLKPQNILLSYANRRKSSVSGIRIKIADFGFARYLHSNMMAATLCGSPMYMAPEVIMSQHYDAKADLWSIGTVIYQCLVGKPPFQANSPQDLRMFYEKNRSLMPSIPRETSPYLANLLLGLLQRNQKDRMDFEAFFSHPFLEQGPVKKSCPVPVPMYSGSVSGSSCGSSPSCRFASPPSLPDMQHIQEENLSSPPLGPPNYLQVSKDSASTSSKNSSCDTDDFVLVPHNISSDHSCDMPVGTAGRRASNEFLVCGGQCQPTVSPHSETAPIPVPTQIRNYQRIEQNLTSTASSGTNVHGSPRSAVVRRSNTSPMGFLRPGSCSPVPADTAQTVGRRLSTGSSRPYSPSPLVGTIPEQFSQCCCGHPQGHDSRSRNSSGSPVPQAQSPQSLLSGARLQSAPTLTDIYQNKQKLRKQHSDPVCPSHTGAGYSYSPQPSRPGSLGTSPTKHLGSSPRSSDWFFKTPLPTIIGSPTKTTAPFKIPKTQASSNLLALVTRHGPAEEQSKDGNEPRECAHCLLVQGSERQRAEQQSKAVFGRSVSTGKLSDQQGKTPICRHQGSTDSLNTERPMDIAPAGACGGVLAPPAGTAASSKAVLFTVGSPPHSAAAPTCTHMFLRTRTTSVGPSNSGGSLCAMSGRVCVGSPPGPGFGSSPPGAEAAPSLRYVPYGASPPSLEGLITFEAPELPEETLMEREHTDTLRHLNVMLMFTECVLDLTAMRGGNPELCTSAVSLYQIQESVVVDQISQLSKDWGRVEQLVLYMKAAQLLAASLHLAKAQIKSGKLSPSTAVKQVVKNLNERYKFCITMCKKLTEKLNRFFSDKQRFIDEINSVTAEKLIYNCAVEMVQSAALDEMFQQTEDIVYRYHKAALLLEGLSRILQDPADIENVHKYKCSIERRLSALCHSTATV

[13] = target: T5, Serine/threonine-protein kinase ULK2 (Homo sapiens); details: at 10 µM
[14] = target: T6, Serine/threonine-protein kinase ULK3 (Homo sapiens) (UniProt Q6PHR2); details: at 1 µM
T6 sequence (whole entry): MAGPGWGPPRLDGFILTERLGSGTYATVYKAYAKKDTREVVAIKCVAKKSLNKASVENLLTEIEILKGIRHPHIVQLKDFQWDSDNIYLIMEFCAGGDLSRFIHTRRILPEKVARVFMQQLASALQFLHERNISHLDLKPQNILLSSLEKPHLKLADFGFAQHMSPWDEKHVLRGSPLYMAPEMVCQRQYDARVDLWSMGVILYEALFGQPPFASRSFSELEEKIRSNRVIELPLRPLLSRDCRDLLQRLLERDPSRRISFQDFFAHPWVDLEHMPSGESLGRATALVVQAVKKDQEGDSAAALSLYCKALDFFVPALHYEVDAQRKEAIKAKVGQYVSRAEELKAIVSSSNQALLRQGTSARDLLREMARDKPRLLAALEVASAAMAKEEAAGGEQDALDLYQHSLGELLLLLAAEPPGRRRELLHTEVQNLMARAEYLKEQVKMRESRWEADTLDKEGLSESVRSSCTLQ

[15] = target: T6, Serine/threonine-protein kinase ULK3 (Homo sapiens); details: at 10 µM
[16] = target: Serine/threonine-protein kinase VRK2 (Homo sapiens) (UniProt Q86Y07); details: at 1 µM
Chain of Serine/threonine-protein kinase VRK2 (Homo sapiens) (Q86Y07 whole entry): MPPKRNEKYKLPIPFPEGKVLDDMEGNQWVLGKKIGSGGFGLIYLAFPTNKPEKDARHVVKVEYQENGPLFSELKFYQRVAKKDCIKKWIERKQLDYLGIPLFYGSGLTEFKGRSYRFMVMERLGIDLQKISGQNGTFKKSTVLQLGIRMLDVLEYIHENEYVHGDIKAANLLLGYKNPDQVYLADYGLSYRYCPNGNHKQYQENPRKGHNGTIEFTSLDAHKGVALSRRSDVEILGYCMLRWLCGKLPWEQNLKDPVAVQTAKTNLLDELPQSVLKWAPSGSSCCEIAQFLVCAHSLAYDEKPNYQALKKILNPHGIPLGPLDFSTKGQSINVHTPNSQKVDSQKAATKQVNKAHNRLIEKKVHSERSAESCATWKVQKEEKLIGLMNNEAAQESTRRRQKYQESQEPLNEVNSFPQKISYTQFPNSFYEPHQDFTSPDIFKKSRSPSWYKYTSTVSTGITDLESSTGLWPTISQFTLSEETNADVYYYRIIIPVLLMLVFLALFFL

[17] = target: Serine/threonine-protein kinase VRK2 (Homo sapiens) (UniProt Q86Y07); details: at 10 µM
[18] = target: Serine/threonine-protein kinase WNK2 (Homo sapiens) (UniProt Q9Y3S1); details: at 1 µM;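 note: residual WNK2 kinase activity expressed as percent of uninhibited control, assayed in MOPS buffer at pH 7.0 containing EDTA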
[19] = target: High affinity nerve growth factor receptor (Homo sapiens) (UniProt P04629); details: at 10 µM
[20] = target: BDNF/NT-3 growth factors receptor (Homo sapiens) (UniProt Q16620); details: at 1 µM

| SMILES | residual activity [1] [%] | residual activity [2] [%] | residual activity [3] [%] | residual activity [4] [%] | residual activity [5] [%] | residual activity [6] [%] | residual activity [7] [%] | residual activity [8] [%] | residual activity [9] [%] | residual activity [10] [%] | residual activity [11] [%] | residual activity [12] [%] | residual activity [13] [%] | residual activity [14] [%] | residual activity [15] [%] | residual activity [16] | residual activity [17] [%] | residual activity [18] | residual activity [19] [%] | residual activity [20] [%] |
| --- | --- | --- | --- | --- | --- | --- | --- | --- | --- | --- | --- | --- | --- | --- | --- | --- | --- | --- | --- | --- |
| O=c1cc(N2CCOCC2)oc2c1ccc1ccccc12 | 101 | 82 | 78 | 93 | 96 | 81 | 97 | 106 | 102 | 90 | 85 | 102 | 88 | 106 | 94 | 105% (inactive) | 90 | 110% (inactive) | – | – |
| COc1cc2nccc(Oc3ccc(NC(=S)NC(=O)c4ccccc4C)cc3)c2cc1OC | 93 | 76 | 81 | 79 | 36 | 33 | 13 | 44 | 25 | 88 | 37 | 101 | 93 | 99 | 76 | 93% (inactive) | 90 | 76% (inactive) | -1 | 54 |
| CC(C)N(CCC(=O)c1ccc2ccccc2c1)Cc1ccccc1 | 81 | 78 | – | – | 73 | – | – | – | – | – | 42 | – | – | – | 86 | 100% (inactive) | 86 | – | – | – |
| O=C(NC(NC(=S)Nc1ccc(F)c([N+](=O)[O-])c1)C(Cl)(Cl)Cl)C(c1ccccc1)c1ccccc1 (centres undefined) | 87 | 103 | 101 | 102 | 62 | – | 82 | 87 | 89 | 82 | 76 | 96 | – | 97 | 98 | – | 95 | – | 52 | 91 |
| CCCCc1c(-c2ccc(OC)cc2)[nH]c2nccnc12 | 63 | 81 | – | 51 | 11 | 105 | 82 | 61 | 76 | 53 | 55 | – | – | 68 | 69 | 105% (inactive) | 100 | 105% (inactive) | 57 | 70 |
| Cn1sc(=O)n(Cc2ccccc2)c1=O | 63 | 80 | 84 | 97 | 75 | – | – | 81 | – | 83 | 88 | 90 | 93 | 92 | 92 | 98% (inactive) | 90 | 96% (inactive) | 68 | – |
| O=C1C(Cl)=C(N2C(=O)CCC2=O)C(=O)c2ccccc21 | 101 | 79 | 80 | 90 | 79 | – | 71 | 89 | 93 | 76 | 87 | – | – | 87 | 97 | 93% (inactive) | 98 | 89% (inactive) | 68 | 85 |
| CC(C)(C)c1nc2c3ccc(F)cc3c3c(=O)[nH]ccc3c2[nH]1 | 42 | 60 | – | – | – | 78 | 64 | 3 | -2 | 63 | 57 | 26 | 25 | 56 | 13 | – | – | – | 6 | 71 |
| O=C(O)/C=C/c1cc(Br)c(Br)c(Br)c1Br | 81 | 99 | 102 | 94 | 96 | 99 | 89 | – | 83 | 94 | 95 | 109 | 107 | 98 | 93 | 109% (inactive) | 105 | – | – | 109 |
| O=C1Cc2c([nH]c3ccc(Br)cc23)-c2ccccc2N1 | 87 | 49 | 76 | 92 | 55 | – | – | – | 66 | – | – | – | – | – | – | 99% (inactive) | 90 | 93% (inactive) | – | – |
| COc1cc2c(cc1OC)-c1n[nH]c(Nc3cccc(F)c3)c1C2 | 77 | 68 | – | 63 | 18 | – | 74 | 69 | 31 | 64 | 20 | – | – | 98 | 72 | – | – | 78% (inactive) | 6 | 56 |
| CC(C)[C@H](CO)Nc1nc(Nc2cc(N)cc(Cl)c2)c2ncn(C(C)C)c2n1 | 86 | 66 | 90 | 61 | 13 | 100 | 52 | 5 | – | 63 | 17 | – | – | 41 | 8 | – | – | 87% (inactive) | 0 | – |
| O=C1NC(=O)C(c2cn(CCCO)c3ncccc23)=C1c1cnccn1 | 97 | 84 | 59 | 91 | 73 | 95 | 94 | 80 | 90 | 82 | 86 | – | – | 93 | 92 | – | – | – | 64 | 87 |
